Compound activity deposited in PubChem BioAssay by several laboratories.
CYP2C19 inh – inhibitors of human CYP2C19. CYP2C19 Supersomes, luciferin-H EGE luminescence, 30 min. AID 778. actives 21% (n = 96,000). inhibition, % at 5 µM;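 active = CYP2C19 inhibition above a set limit at 5 µM in the primary screen, cut at about 50% in these data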;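 also: plate controls were negative control wells for no effect and 2.5 mM tranylcypromine positive control for full effect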
Target sequence (P33261 whole entry, looked up): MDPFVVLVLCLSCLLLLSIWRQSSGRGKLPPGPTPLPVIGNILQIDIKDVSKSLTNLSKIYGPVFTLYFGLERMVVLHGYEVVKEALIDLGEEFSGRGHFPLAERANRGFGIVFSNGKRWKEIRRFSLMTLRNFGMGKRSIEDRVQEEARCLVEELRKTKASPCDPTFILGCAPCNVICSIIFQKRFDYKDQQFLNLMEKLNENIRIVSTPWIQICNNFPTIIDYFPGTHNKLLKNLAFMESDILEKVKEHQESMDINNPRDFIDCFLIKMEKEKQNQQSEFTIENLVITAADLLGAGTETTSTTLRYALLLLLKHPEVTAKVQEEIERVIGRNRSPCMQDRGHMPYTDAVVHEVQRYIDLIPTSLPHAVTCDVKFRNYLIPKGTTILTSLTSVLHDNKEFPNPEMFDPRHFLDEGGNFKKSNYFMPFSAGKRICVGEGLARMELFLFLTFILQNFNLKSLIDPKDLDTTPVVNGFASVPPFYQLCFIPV
CYP2C9 inhib – inhibitors of human CYP2C9; P11712; CYP2C9 Supersomes, luciferin-H conversion, luminescence; inhibition, % at 5 µM; actives 20% (n = 96,000);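 active = blocking of liver enzyme CYP2C9 beyond about 50% at 5 µM, limit read from the data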
sEH inhibitor – inhibitors of human soluble epoxide hydrolase; P34913; recombinant human sEH enzymatic activity assay; inhibition, % at 2 µM; actives 0.34% (n = 91,000); AID 707; in the data active = inhibition above about 80%
sEH act – increases human soluble epoxide hydrolase activity; P34913; actives 0.04% (n = 91,000); activation, % at 2 µM; purified human sEH enzymatic activity, activator screen; in the data active = activation above about 37%
CYP2C9 activ – activators of human CYP2C9; activation factor at 5 µM; P11712; recombinant CYP2C9, luciferin-H conversion, luminescence; stronger effect = higher value; factor 1 = untreated enzyme, 0 = blocked; actives 1.4% (n = 96,000);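 active = activation factor of 2 or more for CYP2C9 at a 5 µM dose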;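 also: 0 = sulfaphenazole-blocked wells and 1 = vehicle-only wells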
CYP2C19 act – cytochrome P450 2C19 (human) activation; activation factor at 5 µM; recombinant CYP2C19, luciferin-H EGE luminescence; stronger effect = higher value; 0 = fully inhibited enzyme, 1 = untreated enzyme; 96,000 tested, under 10 active; AID 1025;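 active = activation factor of at least 2 at 5 µM in the primary screen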;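 also: 0 = wells with 2.5 mM tranylcypromine and 1 = vehicle-only wells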
* = called active by the depositor. In the library only some 27% were active in any assay of this set; here they are far more common.

How did CCOc1ccc(C2N(c3ccc(F)cc3)C(=O)C3CCCN32)cc1 (stereo not given) do in these assays?
CYP2C19 inh: 83*; CYP2C9 inhib: 83*; sEH inhibitor: 6; sEH act: -9; CYP2C9 activ: 0.2; CYP2C19 act: 0.2

How did C=CCNC(=O)CSc1nc2cc(C(=O)OCC)ccc2n1CC do in these assays?
CYP2C19 inh: 96*; CYP2C9 inhib: 75*; sEH inhibitor: 2; sEH act: -2; CYP2C9 activ: 0.3; CYP2C19 act: 0

How did O=C(CN(Cc1ccccc1F)C(=O)Cn1nnc(-c2cccs2)n1)NC1CCCCC1 do in these assays?
CYP2C19 inh: 4; CYP2C9 inhib: 31; sEH inhibitor: 14; sEH act: -11; CYP2C9 activ: 0.7; CYP2C19 act: 1

What do the screens show for `O=C(NC12CC3CC(CC(C3)C1)C2)c1cc2nc(-c3ccco3)cc(C(F)(F)F)n2n1`?
CYP2C19 inh: 9; CYP2C9 inhib: 24; sEH inhibitor: -5; sEH act: 4; CYP2C9 activ: 0.8; CYP2C19 act: 0.9

How did O=C(NCc1ccco1)c1cc(-c2ccncc2)nc2ccccc12 do in these assays?
CYP2C19 inh: 80*; CYP2C9 inhib: 57*; CYP2C9 activ: 0.4; CYP2C19 act: 0.2

Results for O=C(c1ccco1)N1CCN(S(=O)(=O)c2ccc3c(c2)OCCO3)CC1 ?
CYP2C19 inh: 96*; CYP2C9 inhib: -13; sEH inhibitor: -8; sEH act: 11; CYP2C9 activ: 1.1; CYP2C19 act: 0

Results for Cn1c2c(c(=O)n(C)c1=O)C(C(F)(F)F)(C(F)(F)F)N=C(c1ccccc1Cl)N2 ?
CYP2C19 inh: 1; CYP2C9 inhib: 73*; sEH inhibitor: -9; sEH act: 12; CYP2C9 activ: 0.3; CYP2C19 act: 1

Results for O=C(CN1C(=O)COc2ccccc21)NCc1ccccn1 ?
CYP2C19 inh: 1; CYP2C9 inhib: 1; sEH inhibitor: 4; sEH act: -5; CYP2C9 activ: 1; CYP2C19 act: 1

What do the screens show for `O=C(CN1CCN(c2ccc(Cl)cc2)CC1)Nc1ccc(F)cc1`?
CYP2C19 inh: 23; CYP2C9 inhib: 49; sEH inhibitor: -11; sEH act: 5; CYP2C9 activ: 0.5; CYP2C19 act: 0.8

What do the screens show for `CCCNC(=O)c1cccc(COCC(F)(F)C(F)F)c1`?
CYP2C19 inh: 48; CYP2C9 inhib: 31; sEH inhibitor: 17; sEH act: -15; CYP2C9 activ: 0.7; CYP2C19 act: 0.5

Results for COc1ccc(CC(NC(C)=O)C(=O)NC2CCN(S(=O)(=O)c3cccc4ccccc34)CC2)cc1OC (stereo not given) ?
CYP2C19 inh: 19; CYP2C9 inhib: 8; sEH inhibitor: 4; sEH act: -6; CYP2C9 activ: 0.9; CYP2C19 act: 0.8

Results for OCc1nc2ccccc2n1C/C=C/c1ccccc1 ?
CYP2C19 inh: 92*; CYP2C9 inhib: 60*; sEH inhibitor: -2; sEH act: 1; CYP2C9 activ: 0.4; CYP2C19 act: 0.1

How did CCn1c(SCC(=O)N2CCCC2)nc2ccccc2c1=O do in these assays?
CYP2C19 inh: 5; CYP2C9 inhib: 31; CYP2C9 activ: 0.7; CYP2C19 act: 1

How did Cc1ccc(S(=O)(=O)/N=C(\Sc2ccccc2)c2ccccc2)cc1 do in these assays?
CYP2C19 inh: 34; CYP2C9 inhib: 62*; CYP2C9 activ: 0.4; CYP2C19 act: 0.7

What do the screens show for `COc1ccc(OC)c(S(=O)(=O)N(C)CC(=O)Nc2ccc3c(c2)OCO3)c1`?
CYP2C19 inh: 83*; CYP2C9 inhib: 87*; sEH inhibitor: -8; sEH act: 6; CYP2C9 activ: 0.1; CYP2C19 act: 0.2

How did Nc1c(C(=O)NCc2ccc(Cl)cc2)sc2nc3c(c(C(F)(F)F)c12)CCC3 do in these assays?
CYP2C19 inh: 16; CYP2C9 inhib: 61*; sEH inhibitor: -8; sEH act: 6; CYP2C9 activ: 0.4; CYP2C19 act: 0.8

What do the screens show for `CCOc1ccccc1Nc1nc(-c2sc(NC(=O)c3ccc([N+](=O)[O-])cc3)nc2C)cs1`?
CYP2C19 inh: 41; CYP2C9 inhib: 34; sEH inhibitor: 25; sEH act: -20; CYP2C9 activ: 0.7; CYP2C19 act: 0.6

How did COc1ccc(C(OC(=O)c2c(C)noc2C)C(=O)NC2CCCC2)cc1 (stereo not given) do in these assays?
CYP2C19 inh: 50*; CYP2C9 inhib: 80*; sEH inhibitor: 8; sEH act: -8; CYP2C9 activ: 0.2; CYP2C19 act: 0.5

Results for O=C(Cn1cnc2ccccc2c1=O)Nc1ccc2c(c1)CCC2 ?
CYP2C19 inh: 30; CYP2C9 inhib: 40; CYP2C9 activ: 0.6; CYP2C19 act: 0.7
